Assay outcomes as filed in PubChem.
In the library only some 6.6% were active in any assay of this set; here they are far more common.
MCF10A rereplic – inducers of DNA re-replication in MCF 10A breast cells | MCF 10A DNA re-replication, Hoechst nuclear intensity, 48 h | hit rate 2.9% among 350,000 | Potency, µM (doses to about 46.1 µM), inactives show top-dose activity, positive = re-replication, actives largely listed as activators; note: % of control where 0% means no effect; nearly all actives have a fitted effect of over 50% in size
KB-3-1 cytotox – kills parental KB-3-1 adenocarcinoma cells; Potency, µM (highest dose often 46.1 µM), most hits filed as cytotoxic; hit rate 1.4% among 400,000; KB-3-1 viability, CellTiter-Glo ATP luminescence, 72 h; note: % is set by controls: 0 for no effect and ±100 for the full control effect; nearly all actives have a fitted effect of over 60% in size
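Viability of parental KB-3-1 cells, measured by CellTiter-Glo luminescence, followed a 72 h incubation at 37 °C with pinned compounds in phenol-red-free DMEM containing 10% FBS.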
KB-V1 cytotox – KB-V1 MDR subline cytotoxicity; KB-V1 MDR cells viability, CellTiter-Glo, 72 h; Potency, µM (series often up to 46.1 µM), hits mostly cytotoxic; hit rate 3.4% among 400,000; note: % is set by controls: 0 for no effect and ±100 for the full control effect; nearly all actives have a fitted effect of over 60% in size
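Potencies derive from concentration-effect curves fitted to normalized luminescence (CellTiter-Glo) of KB-V1 cells treated for 72 h at 37 degrees C in phenol-red-free DMEM containing 10% FBS.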
RGS4 inh – inhibitors of human regulator of G protein signaling 4; hit rate 0.039% among 390,000; Transcreener GDP fluorescence polarization, RGS4-accelerated GTP hydrolysis; P49798; AID 504845; Potency, µM (top dose mostly 114 µM), for the others: at the highest dose activity change, negative = inhibition, most hits filed as inhibitors; note: % is set by controls: 0 for no effect and ±100 for the full control effect; nearly all actives have a fitted effect of over 75% in size
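MLSMR compounds (23 nl, pin-transferred) preincubated 10 min at room temperature with a 500nM (2x) first reagent, then RGS4 at 900nM (2x) plus Transcreener GDP mix added; fluorescence polarization (620/688 nm) read before and after 90 min at 30 °C.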
TSG101-PTAP inh – blocks PTAP/TSG101 interaction to inhibit HIV-1 budding. Fluorescence polarization, FITC-PTAP peptide / Tsg101 binding. AID 493005. 340,000 tested, under 10 active. Potency, µM (titrated, usually from 115 µM), for the others: top-dose activity change, negative = inhibition, most hits filed as inhibitors; active = well fitted inhibition curve with a large enough effect in the main read-out, with a control signal flat, not every such curve was filed as active; inconclusive = small, poorly fitted or top-dose-only effect, or effect the other way, or a change in a side signal; inactive = no such curve, though single readings can be large or run the other way; note: % of control where 0% means no effect
Target sequence (Q99816 whole entry, looked up): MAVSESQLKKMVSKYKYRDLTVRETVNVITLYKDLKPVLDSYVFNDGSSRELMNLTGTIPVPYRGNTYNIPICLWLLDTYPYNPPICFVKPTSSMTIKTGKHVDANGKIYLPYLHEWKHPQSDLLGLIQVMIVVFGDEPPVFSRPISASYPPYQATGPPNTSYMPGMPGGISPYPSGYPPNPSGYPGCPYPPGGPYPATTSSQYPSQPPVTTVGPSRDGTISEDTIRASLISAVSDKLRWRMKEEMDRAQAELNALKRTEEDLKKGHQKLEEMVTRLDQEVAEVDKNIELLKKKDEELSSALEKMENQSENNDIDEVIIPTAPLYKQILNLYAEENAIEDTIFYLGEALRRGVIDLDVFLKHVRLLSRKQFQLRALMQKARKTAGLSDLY
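Fluorescence polarization binding of Tsg101 binding domain (10 uM final) to FITC-labeled PTAP peptide (50 nM final) in HEPES pH 7.5 buffer with NaCl, Tween 20, EDTA, TCEP. Compounds added before peptide; binding 20 min at RT.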
SW480 rerep – inducers of DNA re-replication in SW480 colon cancer cells | Potency, µM (series often up to 46.1 µM), without a hit: at the top dose re-replication activation, usual class: activators | AID 624297 | SW480 DNA re-replication, Hoechst DNA content imaging, 48 h | hit rate 1.8% among 340,000; note: % of control where 0% means no effect; nearly all actives have a fitted effect of over 55% in size
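SW480 cells exposed to compounds for 48 hr at 37 C, 5% CO2, then Hoechst-stained 40 min. Nuclear DNA content imaged by fluorescence scanning (405 nm excitation, 500-530 nm emission); re-replication scored as increased high-intensity nuclei.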
Numbers without * were called inactive; [ ] = another dose, or the depositor's remark. Unless noted, calls come from the whole dose curve; as a rule, active = well fitted curve in the direction sought with a large enough effect; inconclusive = small, poorly fitted or top-dose-only effect, or another doubt; inactive = no such curve, though single readings can be large; an effect the other way counts as inactive or inconclusive. Potency is the fitted concentration of half-maximal effect.

Screening CN(C)c1ccc(/C=C/c2c3c(nc4ccccc24)CCCC3)cc1 returned KB-3-1 cytotox inactive and KB-V1 cytotox inactive.
Screening Cc1onc(-c2c(F)cccc2Cl)c1C(=O)NC1=NCCS1 returned MCF10A rereplic 2%, KB-3-1 cytotox inactive, KB-V1 cytotox inactive, RGS4 inh 20%, TSG101-PTAP inh 3% and SW480 rerep 0%.
COc1cc(NC(=O)c2oc3ccccc3c2C)ccc1NC(=O)c1ccco1 was read as MCF10A rereplic 18µM*, KB-3-1 cytotox inactive, KB-V1 cytotox inactive, RGS4 inh -12%, TSG101-PTAP inh 0% and SW480 rerep 1%.
`COc1cc(C(=O)OCCc2cc3ccccc3c(=O)o2)cc(OC)c1OC` gave MCF10A rereplic 15µM*, KB-3-1 cytotox 4.6µM*, KB-V1 cytotox inconclusive, RGS4 inh 4%, TSG101-PTAP inh -4% and SW480 rerep 8.2µM*.
Screening Cc1ccc2c(c1)cc1c(=O)n(Cc3ccccc3Cl)nc(C)n12 returned KB-3-1 cytotox inactive, KB-V1 cytotox inconclusive and RGS4 inh 0%.
`O=C(Nc1nc2ccccc2n1Cc1ccc(Cl)cc1)c1ccco1` gave MCF10A rereplic inconclusive, KB-3-1 cytotox inactive, KB-V1 cytotox inactive, RGS4 inh 20%, TSG101-PTAP inh -1% and SW480 rerep 3%.
`O=C(/C=C/c1ccnc2ccccc12)c1cccs1` gave MCF10A rereplic 9.2µM*, KB-3-1 cytotox inactive, KB-V1 cytotox inconclusive, RGS4 inh -40%, TSG101-PTAP inh -3% and SW480 rerep inconclusive.
Cc1cccc(NC(=O)C2CCCN(c3cnccn3)C2)c1 (stereo not given) was read as MCF10A rereplic 18µM*, KB-3-1 cytotox inactive, KB-V1 cytotox inactive, RGS4 inh -28%, TSG101-PTAP inh 4% and SW480 rerep inconclusive.
Screening CCCOCCOC(=O)c1[nH]c2c(c1C)C(=O)CC(c1cc(OC)ccc1OC)C2 (stereo not given) returned MCF10A rereplic inconclusive, KB-3-1 cytotox 5.8µM*, KB-V1 cytotox 5.8µM*, RGS4 inh 7%, TSG101-PTAP inh 0% and SW480 rerep 3.7µM*.
`N=C(N)c1ccc(-c2ccc(-c3ccc(C(=N)N)cc3)o2)cc1` gave KB-3-1 cytotox inactive and KB-V1 cytotox inconclusive.
For CCOc1c(O)ccc(/C=C2\SC(=S)NC2=O)c1[N+](=O)[O-] the results were MCF10A rereplic 26µM*, KB-3-1 cytotox inactive, KB-V1 cytotox inactive, RGS4 inh -35%, TSG101-PTAP inh 2% and SW480 rerep 26%.
Screening Cc1cc(Br)ccc1NC(=O)C1(S(=O)(=O)c2ccc(Cl)cc2)CC1 returned KB-3-1 cytotox inactive, KB-V1 cytotox inactive and RGS4 inh 6%.
Screening CCCC(=O)Nc1nnc2n1CCS2 returned KB-3-1 cytotox inactive, KB-V1 cytotox inconclusive and RGS4 inh 4%.
Clc1ccc2c(c1)-c1ccccc1C1=NCCN12 was read as KB-3-1 cytotox 10µM* and KB-V1 cytotox 8.2µM*.
`Cc1nc2ccc3nc(NC(=O)c4ccc5c(c4)OCCO5)sc3c2s1` gave MCF10A rereplic -1%, KB-3-1 cytotox inactive, KB-V1 cytotox inactive, RGS4 inh inconclusive, TSG101-PTAP inh -2% and SW480 rerep -7%.
